# The campaign covered roughly 1,200 compounds. Fewer than 10 were called active. Calls follow the shape of the dose curve; as a rule, active = well fitted curve in the direction sought with a large enough effect; inconclusive = small, poorly fitted or top-dose-only effect, or another doubt; inactive = no such curve, though single readings can be large or run the other way. Only a sample is shown.
# Assay: Confirmatory qHTS assay for inhibitors of Activation Induced Cytidine Deaminase (AID): UDG signals; also: 0% is about no effect
# Settings: UDG coupled enzyme activity counter-screen; series mostly up to 115 µM; activity change, negative = inhibition: at the top concentration
# Excerpt: Assay Provider (PI) Patricia Gearhart Ph.D.
# National Institute on Aging
# National Institute of Health (NIH), Bethesda, MD
# Assay Provider (PI) Rahul Kohli Ph.D.
# Perelman School of Medicine
# University of Pennsylvania, Philadelphia, PA
# Activation-Induced Deaminase (AID) is a cytosine deaminase which converts cytosine into uracil within stretches of ssDNA. The presence of uracil in DNA initiates a cascade of mutagenic DNA repair to introduce point mutations and DNA double strand breaks. Specific targeting of AID to the immunoglobulin heavy chain loci (Igh) promotes mutagenesis in the antibody variable region for somatic hypermutation (SHM) or switch regions leading to class switch recombination (CSR). However, AID also plays a role in accumulating unnecessary mutations across the genome. Mis-targeting of AID results in the initiation of tumor development and leads to greater drug resistance among cancer cells when continually expressed. To identify an AID inhibitor, a small molecule library will be screened in collaboration with NCATS core facility at NIH. To confirm biological function, inhibitors will be examined in an in vitro murine B-cell activation assay and subsequent secondary validation screens. Top molecules will be further screened to identify inhibitory efficacy against a wild type primary splenocytes assay. Using these approaches, we hope to identify a small molecule with great efficacy and low toxicity for use as a molecular probe to further characterize AID's intricacies, or even as a therapeutic.
# A FRET based analysis of cytosine deamination, was developed to identify potential inhibitors of AID catalytic activity. This screen has two signal output, Read 1 evaluates the AID inhibition response. The second readout (Read 2) evaluates UDG response and is uses as a counterscreen to exclude false positive inhibitors. Inhibition in AID and inactivity in the UDG signal is the desired outcome for this assay.
# SEQUENCE No. (e.g., 1, 2, 3, etc.); […] (e.g., Cells, Incubation, Reagent, etc.); VALUE; DESCRIPTION
# 1a; Reagent; 3 uL; [4/3x] 1 uM AID/2.67 U/mL UDG
# 1b; Reagent; 3 uL; 2 U/mL UDG
# 1c; Reagent; 3 uL; 1 uM AID
# 2a; Compound; 46 nL; Follow-up plates (0.64 uM - 10 mM)
# 2b; Control; 46 nL; ATA ([…] - 10 mM)
# 3; Time; 10 min; incubation at room temperature
# 5; Time; 4 hr; incubation at room temperature
# 6; Reagent; 4 uL; [2x] 250 mM NaOH
# 7; Time; 15 sec; centrifuge at 1000 rpm
# 8; Time; 30 min; incubation at room temperature
# 9a; Detection; fluorescence (Read 1: AID); EnVision (PerkinElmer) plate reader, 540 excitation and 590 emission filters
# 9b; Detection; fluorescence (Read 2: UDG); EnVision (PerkinElmer) plate reader, 560 excitation and 665 emission filters
# NOTES (numbers refer to sequence above)
# 1a; Reagents were dispensed in a medium-binding black solid-bottom Greiner plates (789176F) using a BioRptr liquid dispenser. Dispense 3 uL of [4/3x] 1 uM AID (provided by Kohli lab) and [4/3x] 2 U/mL UDG (NEB M0280L) into columns 1, 2, 5 to 48.
# 1b; Dispense 3 uL of [4/3x] 2 U/mL UDG into column 3.
# 1c; Dispense 3 uL of [4/3x] 1 uM AID into column 4.
# 2a; Compound (7-points [uM]: 0.64; 3.2; 16; 80; 400; 2,000; 10,000; […]) double pin-transferred (Dip Factor = 2) using the Kalypsys (Wako USA) pintool equipped with a 1536 pinhead for a final concentration range of 7.32 nM - 114 uM.
# 2b; 10 mM Aurintricarboxylic Acid (Sigma A1895) (ATA, 8-point, n = 2, 1:2.5 dilution in column 2) double pin-transferred (Dip Factor = 2) using the Kalypsys (Wako USA) pintool equipped with a 1536 pinhead for a [final] range of 186 nM - 114 uM.
# 3; Room temperature incubation.
# 4; Dispense 1 uL of substrate mixture from the Kohli lab [4x] […] DJC20 and [4x] 250 nM DJC23 into columns 1 to 48 .
# 5; Room temperature incubation.
# 6; Dispense 4 uL of substrate mixture [2x] 250 mM NaOH into columns 1 to 48.
# 7; Centrifugation step to remove bubbles.
# 8; Room temperature incubation
# 9a; Fluorescence signal (column label AID) was read using the EnVision plate reader. […]
row,SMILES,"activity change, negative = inhibition"
1,CCCCn1c(-c2ccc(C)cc2)c(C)n2c3c(=O)n(C)c(=O)n(C)c3nc12,-8.55% (inactive)
2,COc1ccccc1CC(=O)Nc1ccc2nc(Nc3cccc(C(F)(F)F)c3)cc(C)c2c1,-7.35% (inactive)
3,CC1CCCCN1CCNC(=O)c1ccc(Cn2c(SCc3ccccc3)nc3cccnc32)cc1 (centres undefined),-1.41% (inactive)
4,CC(C)CCN(Cc1ccco1)C(=O)c1cc2c(s1)-c1ccccc1OC2,-3.35% (inactive)
5,CCC(C)c1ccc(OCC(=O)Nc2cccc(-c3nc4ncccc4o3)c2)cc1 (centres undefined),-3.86% (inactive)
6,CCc1ccc(NC(=O)c2cc(C(C)=O)n3ccccc23)cc1,-4.94% (inactive)
7,CCc1ccc2oc(C(=O)NCC(c3ccc(Cl)cc3)N3CCOCC3)c(C)c2c1 (centres undefined),-10.8% (inactive)
8,COc1ccc(N(C)C(=O)c2cc3c(s2)-c2ccccc2OC3)cc1,-11.3% (inactive)
9,COc1ccc(C2CC(=O)N3CN(C4CCCCC4)CSC3=C2C#N)c(OC)c1 (centres undefined),-11.5% (inactive)
10,CCn1cc2nc(SCc3cccc(C(F)(F)F)c3)n(Cc3ccc(C)cc3)c(=O)c2n1,-5.91% (inactive)
11,Cc1ccc(-n2ncc(C(=O)N3CCN(Cc4ccccc4)CC3)c2C2CCN(C(=O)OC(C)(C)C)CC2)c(C)c1,-9.77% (inactive)
12,CCn1cc(S(=O)(=O)c2ccc(Cl)cc2)c(=O)c2cc(F)c(N3CCOCC3)cc21,8.08% (inactive)
13,Cc1ccc(-n2c(=O)c3oc4ccccc4c3n(Cc3cccc(F)c3)c2=O)cc1C,1.83% (inactive)
14,O=C(c1cccn1-c1nnc(N2CCCCC2)s1)N1CCN(c2ccc(Cl)cc2)CC1,-13.6% (inactive)
15,Cc1ccc(Cl)cc1N1CCN(C(=O)c2ccc3c(c2)N(Cc2ccccc2)CCS3)CC1,10.8% (inactive)
16,COc1ccc(-c2coc3c2c(C)cc2oc(=O)c(CC(=O)O)c(C)c23)cc1,-15.3% (inactive)
17,CCCc1cc(=O)n2[nH]c(NC(=O)c3ccc(C(C)(C)C)cc3)nc2n1,14.5% (inactive)
18,Cc1ccccc1C(=O)Nc1ccc(C(=O)OCc2cc(=O)n3c4c(sc3n2)CCCC4)cc1,-1.88% (inactive)
19,Cc1ccc2c(C)c(C(=O)NCC(c3ccc(Cl)cc3)N3CCOCC3)oc2c1 (centres undefined),-1.8% (inactive)
20,CCOC(=O)c1c(C)oc2nc(C)nc(N3CCN(c4ccccc4F)CC3)c12,-3.63% (inactive)
21,CCN(CC)C(=O)c1ccc2c(c1)N(Cc1c(F)cccc1Cl)C(=O)c1ccccc1S2,0.172% (inactive)
22,COc1ccc(-c2nn3c(-c4ccccc4C)nnc3c3ccccc23)cc1,-9.22% (inactive)
23,COc1ccc(CCNC(=O)CSc2cn(CCNC(=O)c3cccc(C(F)(F)F)c3)c3ccccc23)cc1OC,-4.31% (inactive)
24,CCOCCCn1c(=N)c(C(=O)NC(C)c2ccccc2)cc2c(=O)n3cccc(C)c3nc21 (centres undefined),-12.7% (inactive)
25,COc1ccc(CNc2oc(-c3ccc(COc4ccccc4C)o3)nc2C#N)cc1,-3.1% (inactive)
26,Cc1ccc(Cl)cc1N(C)C(=O)c1sc2nc3n(c(=O)c2c1C)CCCC3,-5.4% (inactive)
27,COc1cc2c(=O)c(S(=O)(=O)c3ccc(C)cc3)cn(Cc3cccc(C)c3)c2cc1OC,-3.74% (inactive)
28,O=C(Nc1cc(-c2ccccc2)sc1C(=O)O)c1cccc(F)c1,-3.22% (inactive)
29,C=Cc1ccc(CN2C(=O)N(c3ccc(C)c(C)c3)S(=O)(=O)c3ccccc32)cc1,-4.6% (inactive)

# Reference: PubChem BioAssay AID1347431 (National Center for Advancing Translational Sciences (NCATS), 2020)
